Results: PubChem BioAssay (Tox21)
Calls of active or inactive are those of the source. A call without a number means that no potency is given here. Unless noted, calls come from the whole dose curve; as a rule, active = well fitted curve in the direction sought with a large enough effect in the repeat runs; inconclusive = weak or mixed curves; inactive = no such curve, though single readings can be large; an effect the other way counts as inactive or inconclusive.

Key:
[1] = qHTS assay to test for compound auto fluorescence at 535 nm (green) in HEK293 cells (AID 720680)
[2] = qHTS assay to test for compound auto fluorescence at 460 nm (blue) in HEK293 cell free culture (AID 720681)
How it was run: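 Blue fluorescence (Ex 405/Em 460 nm, triamterene-equivalent) was read immediately after pin transfer of compound or DMSO into medium (DMEM, 10% FBS) without cells.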

[3] = qHTS assay to test for compound auto fluorescence at 535 nm (green) in HEK293 cell free culture (AID 720682)
How it was run: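 Using fluorescein as calibrant, autofluorescence was quantified at 485/535 nm in cell-free DMEM containing 10% FBS after pintool addition of compound or vehicle.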

[4] = qHTS assay to test for compound auto fluorescence at 590 nm (red) in HEK293 cell free culture (AID 720683)
How it was run: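 Red-channel autofluorescence of compounds in culture medium (DMEM, 10% FBS), no cells, measured at 540/590 nm. Rose Bengal sodium is the reference fluorophore for equivalence.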

[5] = qHTS assay to test for compound auto fluorescence at 590 nm (red) in HepG2 cell free culture (AID 720684)
How it was run: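 Steps: dispense MEM/10% FBS medium, no cells; pin compound or DMSO vehicle; read red channel, Ex/Em 540/590 nm. Output given as Rose Bengal sodium equivalents.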

[6] = qHTS assay to test for compound auto fluorescence at 535 nm (green) in HepG2 cell free culture (AID 720686)
[7] = qHTS assay to test for compound auto fluorescence at 460 nm (blue) in HepG2 cells (AID 720687)
How it was run: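 Blue-channel autofluorescence (Ex/Em 405/460 nm, triamterene-equivalent) was measured after 1 hr compound exposure at 37 C, 5% CO2. Cells were HepG2, plated overnight at 37 C in MEM plus 10% FBS.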

[8] = qHTS assay to identify small molecule antagonists of the glucocorticoid receptor (GR) signaling pathway - cell viability counter screen (AID 720693); note: nearly all actives have a fitted effect of over 55% in size
[9] = qHTS assay for identifying genotoxic compounds that show differential cytotoxicity against isogenic chicken DT40 cell lines with known DNA damage response pathways - wild type cell line (AID 743012); note: nearly all actives have a fitted effect of over 60% in size; note: potency is the fitted concentration of half-maximal effect
How it was run: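 Cells (DT40 wild type, 300/well) are treated with DMSO-dissolved compounds after a ~0.5 h pre-incubation and kept 40 h at 37 C/5% CO2. Viability is then measured by CellTiter-Glo luminescence following 30 min at room temperature.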

[10] = qHTS assay for identifying genotoxic compounds that show differential cytotoxicity against isogenic chicken DT40 cell lines with known DNA damage response pathways - Rad54/Ku70 mutant cell line (AID 743015); note: nearly all actives have a fitted effect of over 60% in size; note: potency is the fitted concentration of half-maximal effect
[11] = qHTS assay to identify small molecule antagonists of the androgen receptor (AR) signaling pathway using the MDA cell line - cell viability counter screen (AID 743041; note: nearly all actives have a fitted effect of over 45% in size)
How it was run: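 Cells were plated at 3,000 per well and left 5 h. Compounds in DMSO were then pinned in, followed by R1881. After 16 h at 37C, CellTiter-Fluor fluorescence gave viability.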

[12] = qHTS assay for identifying genotoxic compounds that show differential cytotoxicity against isogenic chicken DT40 cell lines with known DNA damage response pathways - Rev3 mutant cell line (AID 743014); note: nearly all actives have a fitted effect of over 55% in size; note: potency is the fitted concentration of half-maximal effect
[13] = qHTS assay to identify small molecule antagonists of the androgen receptor (AR) signaling pathway - cell viability counter screen (AID 743033; note: nearly all actives have a fitted effect of over 45% in size)
[14] = target: Glucocorticoid receptor (Homo sapiens) (UniProt P04150); test: qHTS assay to identify small molecule agonists of the glucocorticoid receptor (GR) signaling pathway (AID 720691; active = well fitted activation curve with a large enough effect in the signal ratio in the repeat runs, not every such curve was filed as active; inconclusive = weak or mixed curves, or effect the other way; inactive = no such curve, though single readings can be large or run the other way; the % refers to the signal ratio; note: potency is the fitted concentration of half-maximal effect); conditions: GR-bla HeLa, beta-lactamase reporter ratio, 18 h; activation: at 62.4 µM (top of the series)
How it was run: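 Agonist mode in a HeLa line carrying a GRE-controlled beta-lactamase reporter. Compounds act for 18 h at 37 C before a 2 h room-temperature FRET substrate step and fluorescence reading.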

[15] = qHTS assay to test for compound auto fluorescence at 460 nm (blue) in HepG2 cell free culture (AID 720685)
How it was run: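 Compound (23 nL) or DMSO pinned into cell-free MEM with 10% FBS; blue fluorescence read at 405/460 nm excitation/emission, expressed as auto-fluorescence equivalency to triamterene.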

[16] = target: Glucocorticoid receptor (Homo sapiens) (UniProt P04150); test: qHTS assay to identify small molecule antagonists of the glucocorticoid receptor (GR) signaling pathway (AID 720692; active = well fitted inhibition curve with a large enough effect in the signal ratio in the repeat runs, not every such curve was filed as active; inconclusive = weak or mixed curves, or effect the other way; inactive = no such curve, though single readings can be large or run the other way; the % refers to the signal ratio; note: potency is the fitted concentration of half-maximal effect)
How it was run: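 Cells plated, rested 4 h at 37 C/5% CO2; compounds in DMSO pin-transferred; dexamethasone added to 5 nM final; 18 h at 37 C; B/G FRET substrate added, 2 h room temperature; fluorescence measured.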

[17] = target: Androgen receptor (Homo sapiens) (UniProt P10275); test: qHTS assay to identify small molecule antagonists of the androgen receptor (AR) signaling pathway (AID 743035; active = well fitted inhibition curve with a large enough effect in the signal ratio in the repeat runs, not every such curve was filed as active; inconclusive = weak or mixed curves, or effect the other way; inactive = no such curve, though single readings can be large or run the other way; the % refers to the signal ratio; note: potency is the fitted concentration of half-maximal effect)
How it was run: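 Antagonism is scored as loss of R1881-driven beta-lactamase reporter expression in HEK293 cells carrying the reporter under a UAS element, after 16 h co-treatment at 37C and a 2 h room-temperature FRET substrate read.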

[18] = target: Androgen receptor (Homo sapiens) (UniProt P10275); test: qHTS assay to identify small molecule agonists of the androgen receptor (AR) signaling pathway using the MDA cell line (AID 743040; note: nearly all actives have a fitted effect of over 20% in size)
How it was run: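 Cells plated, 5 h at 37C/0% CO2; compound or DMSO pinned; 16 h at 37C; ONE-Glo added; luminescence measured after 30 min at room temperature. Reporter line: MDA-kb2 with MMTV-luciferase responsive to AR and GR.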

[19] = target: Androgen receptor (Homo sapiens) (UniProt P10275); test: qHTS assay to identify small molecule antagonists of the androgen receptor (AR) signaling pathway using the MDA cell line (AID 743042; note: nearly all actives have a fitted effect of over 55% in size)
How it was run: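 Antagonist mode: compounds plus R1881 agonist added to MDA-kb2 AR-luc cells, incubated 16 h at 37C. Luciferase reporter luminescence quantified, with multiplexed CellTiter-Fluor readout for cell viability.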

Androgen receptor (Homo sapiens), sequence (P10275 whole entry, looked up): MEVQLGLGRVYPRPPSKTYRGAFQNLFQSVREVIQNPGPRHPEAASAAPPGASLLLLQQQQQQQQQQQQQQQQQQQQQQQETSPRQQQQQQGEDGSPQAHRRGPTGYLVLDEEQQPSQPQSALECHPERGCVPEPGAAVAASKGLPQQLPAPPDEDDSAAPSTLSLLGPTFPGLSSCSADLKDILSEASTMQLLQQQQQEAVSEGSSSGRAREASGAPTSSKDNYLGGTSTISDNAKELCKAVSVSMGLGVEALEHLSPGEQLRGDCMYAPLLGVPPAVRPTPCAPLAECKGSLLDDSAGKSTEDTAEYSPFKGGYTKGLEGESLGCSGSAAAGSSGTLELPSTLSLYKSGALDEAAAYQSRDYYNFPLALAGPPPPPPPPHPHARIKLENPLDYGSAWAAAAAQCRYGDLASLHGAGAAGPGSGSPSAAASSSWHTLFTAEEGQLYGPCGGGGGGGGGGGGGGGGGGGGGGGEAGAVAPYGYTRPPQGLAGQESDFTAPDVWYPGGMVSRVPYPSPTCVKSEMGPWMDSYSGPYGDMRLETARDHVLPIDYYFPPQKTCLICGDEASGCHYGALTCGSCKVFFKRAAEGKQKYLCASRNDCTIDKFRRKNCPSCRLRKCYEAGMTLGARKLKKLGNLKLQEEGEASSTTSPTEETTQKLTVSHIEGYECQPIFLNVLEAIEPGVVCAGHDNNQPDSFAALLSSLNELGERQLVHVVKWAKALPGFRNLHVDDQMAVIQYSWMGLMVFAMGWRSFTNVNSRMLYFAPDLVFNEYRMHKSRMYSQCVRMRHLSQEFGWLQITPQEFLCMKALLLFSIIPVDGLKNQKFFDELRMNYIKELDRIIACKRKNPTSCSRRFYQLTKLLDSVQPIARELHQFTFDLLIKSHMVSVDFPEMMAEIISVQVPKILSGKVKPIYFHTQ
Glucocorticoid receptor (Homo sapiens), sequence (P04150 whole entry, looked up): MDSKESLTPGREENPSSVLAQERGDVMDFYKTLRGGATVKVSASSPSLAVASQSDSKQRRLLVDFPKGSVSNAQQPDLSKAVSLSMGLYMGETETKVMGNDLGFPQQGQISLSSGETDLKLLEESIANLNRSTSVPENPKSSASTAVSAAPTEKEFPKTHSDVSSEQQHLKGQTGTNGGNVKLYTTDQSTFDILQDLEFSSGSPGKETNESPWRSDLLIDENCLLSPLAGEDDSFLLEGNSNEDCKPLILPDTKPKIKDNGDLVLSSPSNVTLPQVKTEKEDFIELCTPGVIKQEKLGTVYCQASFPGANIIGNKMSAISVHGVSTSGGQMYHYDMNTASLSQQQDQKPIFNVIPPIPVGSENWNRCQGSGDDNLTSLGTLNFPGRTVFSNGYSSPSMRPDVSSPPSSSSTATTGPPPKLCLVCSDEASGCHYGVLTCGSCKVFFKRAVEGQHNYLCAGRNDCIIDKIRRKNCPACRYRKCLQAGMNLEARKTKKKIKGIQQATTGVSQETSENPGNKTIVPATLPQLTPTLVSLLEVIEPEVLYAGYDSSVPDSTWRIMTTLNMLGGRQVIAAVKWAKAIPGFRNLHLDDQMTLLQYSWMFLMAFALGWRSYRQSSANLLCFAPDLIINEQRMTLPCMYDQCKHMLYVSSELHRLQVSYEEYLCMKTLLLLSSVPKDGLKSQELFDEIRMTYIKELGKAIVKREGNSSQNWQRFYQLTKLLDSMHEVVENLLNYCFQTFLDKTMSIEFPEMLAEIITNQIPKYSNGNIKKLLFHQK

| SMILES | Potency [1] | Potency [2] | Potency [3] | Potency [4] | Potency [5] | Potency [6] | outcome [7] | Potency [8] | Potency [9] | Potency [10] | Potency [11] | Potency [12] | Potency [13] | activation [14] | Potency [14] | outcome [15] | Potency [16] | Potency [17] | Potency [18] | Potency [19] |
| --- | --- | --- | --- | --- | --- | --- | --- | --- | --- | --- | --- | --- | --- | --- | --- | --- | --- | --- | --- | --- |
| CN(C)CCOc1ccccc1Cc1ccccc1 (tested in a mixture with another compound) | inactive | inactive | inactive | inactive | inactive | inactive | inactive | inactive | 26.6 µM (active) | 29.8 µM (active) | inactive |  |  |  |  |  |  |  |  |  |
| Cc1ccc(C2(O)CCN(CCCC(=O)c3ccc(F)cc3)CC2)cc1 | inactive | inactive | inactive | inactive | inactive | inactive | inactive | inactive | 11.9 µM (active) | 10.6 µM (active) | inactive | 11.9 µM (active) | inactive |  |  |  |  |  |  |  |
| CC[C@@]1(O)C(=O)OCc2c1cc1n(c2=O)Cc2cc3c([N+](=O)[O-])cccc3nc2-1 | inactive | inactive | inactive | inactive | inactive | inactive | inactive |  | 0.119 µM (active) | 0.0841 µM (active) |  | 0.0944 µM (active) | inactive | 5.3% [inconclusive] (active) |  |  |  |  |  |  |
| C[C@H]1C[C@@H]2[C@H]([C@@H](O)C[C@@]3(C)[C@H]2CC[C@]3(O)C(=O)COC(=O)CCC(=O)O)[C@@]2(C)C=CC(=O)C=C12 | inactive | inactive | inactive | inactive | inactive | inactive | inactive | inactive | inactive | inactive | inactive |  | inactive |  | 0.0268 µM [inconclusive] (active) |  |  |  |  |  |
| C/C(=C(\CCOC(=O)c1ccccc1)SS/C(CCOC(=O)c1ccccc1)=C(/C)N(C=O)Cc1cnc(C)nc1N)N(C=O)Cc1cnc(C)nc1N | inactive | inactive | inactive | inactive |  | inactive | inactive | inactive | 10.6 µM (active) | 26.6 µM (active) | inactive | 23.7 µM (active) | inactive |  | inactive | inactive | inactive |  |  |  |
| CN1CCCC(CN2c3ccccc3Sc3ccccc32)C1 (stereo not drawn) | inactive | inactive | inactive | inactive | inactive | inactive | inactive | inactive | 7.5 µM (active) | 9.44 µM (active) |  | 8.41 µM (active) | inactive |  | inactive |  | inactive |  |  |  |
| O=C(O)[C@@H](O)[C@H](O)[C@H](O)[C@@H](O)C(=O)O (tested in a mixture with another compound) | inactive | inactive | inactive | inactive | inactive | inactive | inactive | inactive | inactive | inactive | inactive | inactive | inactive |  |  |  |  |  |  |  |
| CC[C@]1(O)CC2CN(CCc3c([nH]c4ccccc34)[C@@](C(=O)OC)(c3cc4c(cc3OC)N(C)[C@H]3[C@@](O)(C(N)=O)[C@H](O)[C@]5(CC)C=CCN6CC[C@]43[C@@H]65)C2)C1 (stereo partly drawn) | inactive | inactive | inactive | inactive | inactive | inactive | inactive | inactive | 0.0473 µM (active) | 0.0596 µM (active) | inactive | 0.0531 µM (active) | inactive |  | inactive |  |  | 0.213 µM (active) | inactive | inactive |
| CCC(=O)OCC(=O)[C@@]1(OC(=O)CC)[C@H](C)C[C@H]2[C@@H]3CCC4=CC(=O)C=C[C@]4(C)[C@@]3(F)[C@@H](O)C[C@@]21C | inactive | inactive | inactive | inactive | inactive | inactive | inactive | inactive | 23.7 µM (active) | 26.6 µM (active) | inactive | 29.8 µM (active) |  |  |  |  |  |  |  |  |
| CC1(C)S[C@@H]2[C@H](NC(=O)C(C(=O)O)c3ccsc3)C(=O)N2[C@H]1C(=O)O (stereo partly drawn) | inactive | inactive | inactive | inactive | inactive | inactive | inactive | inactive | inactive | inactive | inactive | inactive | inactive |  | inactive |  | inactive |  |  |  |
| N[C@H](CC(=O)O)C(=O)O | inactive | inactive | inactive | inactive | inactive | inactive | inactive | inactive | inactive | inactive | inactive | inactive |  |  | inactive |  |  |  |  |  |
| Nc1ncnc(Nc2ccc(Cl)cc2)n1 | inactive | inactive | inactive | inactive |  | inactive | inactive | inactive | inactive | inactive | inactive | inactive | inactive |  | inactive | inactive | inactive |  |  |  |
| O=[N+]([O-])O[C@@H]1CO[C@H]2[C@@H]1OC[C@@H]2O | inactive | inactive | inactive | inactive | inactive | inactive | inactive | inactive | inactive | inactive | inactive |  | inactive |  | inactive |  | inactive |  |  |  |
| C[C@H]1[C@@H](OC(=O)CCC(=O)O)O[C@@H]2OC3(C)CC[C@H]4[C@H](C)CC[C@@H]1[C@@]24OO3 | inactive | inactive | inactive | inactive | inactive | inactive | inactive | inactive | 0.188 µM (active) | 0.119 µM (active) |  |  | inactive |  | inactive |  |  |  |  |  |
| CCCCCCC(=O)O[C@H]1CC[C@H]2[C@@H]3CCc4cc(O)ccc4[C@H]3CC[C@]12C | inactive | inactive | inactive | inactive | inactive | inactive | inactive | inactive | inactive | inactive | inactive |  | inactive |  |  |  | 7.56 µM (active) |  |  |  |
| C[C@@H]1C/C=C/C=C/C=C/C=C/[C@H](O[C@@H]2O[C@H](C)[C@@H](O)[C@H](N)[C@@H]2O)C[C@@H]2O[C@](O)(C[C@@H](O)C[C@H]3O[C@@H]3/C=C/C(=O)O1)C[C@H](O)[C@H]2C(=O)O | inactive | inactive | inactive | inactive | inactive | inactive | inactive | inactive | inactive | inactive | inactive | inactive | inactive |  | inactive |  | inactive |  |  |  |
| CC(=O)N[C@@H](C=O)[C@@H](O)[C@H](O)[C@H](O)CO | inactive | inactive | inactive | inactive | inactive | inactive | inactive | inactive | inactive | inactive | inactive |  |  |  |  |  |  |  |  |  |
